Screens: PubChem, National Center for Advancing Translational Sciences (NCATS)
KinaseGlo FLuc: Kinase-Glo luciferase inhibition (counter-screen); Q27757; Kinase-Glo luciferase, ATP luminescence, 8 min; Potency, µM (doses to about 38.3 µM), inactives show at the highest dose activity change, negative = inhibition, usual class: inhibitors; 200,000 tested, 0.28% active; further: on the % scale 0 is the no-effect control and ±100 the full control effect; nearly all actives have a fitted effect of over 60% in size
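Compound is pinned into ATP-containing buffer (10 uM ATP, imidazole pH 7.2, 7 mM MgCl2). Kinase-Glo luciferase reagent is then added. Light output is recorded following an 8-min room-temperature incubation.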
SMN2 splice enh: increases expression of the SMN2 splice variant; HEK293 SMN2-luciferase splicing reporter, luminescence, 30-36 h; Potency, µM (series often up to 46.1 µM), inactives show at the highest dose activity change, positive = activation, usual class: activators; 210,000 tested, 2.8% active; AID 1458; further: % of control where 0% means no effect; nearly all actives have a fitted effect of over 55% in size
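HEK293 cells carry an SMN2 […]–luciferase reporter in which exon 7 inclusion puts luciferase in frame. Cells were plated 10-12 h before compound addition, then incubated 30-36 h at 37C. ONE-Glo luminescence was read; sodium butyrate at 4.5 mM final served as control.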
FLuc modulator: counter-screen for miR-21 project: firefly luciferase inhibitors or activators; purified FLuc, Km substrates, luminescence inhibition; 360,000 tested, 6.9% active; P08659; Potency, µM (doses to about 57.5 µM), for inactives: at the top dose activity change, negative = inhibition, most hits filed as inhibitors; AID 588342;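 further: plate controls were vehicle for no effect and reference inhibitor for full effect; nearly all actives have a fitted effect of over 55% in size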
Target sequence (P08659 whole entry, looked up): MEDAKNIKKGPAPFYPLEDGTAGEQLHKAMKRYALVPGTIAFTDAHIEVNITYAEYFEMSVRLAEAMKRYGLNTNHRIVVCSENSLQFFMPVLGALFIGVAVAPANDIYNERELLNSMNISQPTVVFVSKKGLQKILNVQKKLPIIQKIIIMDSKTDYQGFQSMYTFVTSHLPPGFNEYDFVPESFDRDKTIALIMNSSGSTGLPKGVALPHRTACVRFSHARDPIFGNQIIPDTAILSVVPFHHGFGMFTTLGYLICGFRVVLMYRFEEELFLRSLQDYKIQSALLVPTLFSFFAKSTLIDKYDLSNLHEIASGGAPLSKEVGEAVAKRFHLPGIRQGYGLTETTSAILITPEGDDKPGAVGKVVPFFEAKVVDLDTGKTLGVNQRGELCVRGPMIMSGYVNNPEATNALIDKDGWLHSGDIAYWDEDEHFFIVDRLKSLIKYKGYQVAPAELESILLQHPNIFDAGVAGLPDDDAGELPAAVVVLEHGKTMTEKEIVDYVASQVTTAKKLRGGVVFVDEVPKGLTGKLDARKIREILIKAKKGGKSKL
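Biochemical qHTS of compounds, final roughly 60 µM downward over six points, against 10 nM purified firefly luciferase using Km concentrations of substrates (10 uM D-luciferin, 10 uM ATP) in Tris acetate pH 7.5 buffer; luminescence output.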
Rab9 promoter act: Rab9 promoter activation; Potency, µM (titrated, usually from 9.22 µM), for inactives: at the highest dose activation, negative = inhibition, actives largely listed as activators; Huh7 Rab9 promoter-luciferase reporter, luminescence, 24 h; 320,000 tested, 2.8% active; further: % of control where 0% means no effect; nearly all actives have a fitted effect of over 60% in size
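Luminescence read-out: Huh7 cells stably expressing Rab9-luciferase, treated 24 h with compound at 37 °C, then lysed with luciferase reagent for 10 min at ambient before reading.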
ELG1 genotox: inducers of genotoxicity in HEK293T ELG1-luciferase cells. HEK293T ELG1-luciferase reporter, luminescence, 16 h. Potency, µM (titrated, usually from 46 µM), for the others: at the highest dose activity change, positive = activation, actives largely listed as activators. 330,000 tested, 1.3% active. AID 504466; further: % of control where 0% means no effect; nearly all actives have a fitted effect of over 60% in size
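DMSO vehicle served as control against compound-treated ELG1-luciferase HEK293T cells; exposure lasted 16 hr at 37 °C and 5% CO2, followed by ONE-Glo luminescence detection after 30 min.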
NPC1 prom act: activates the NPC1 promoter. Huh7 NPC1 promoter luciferase reporter, 24 h. Potency, µM (series often up to 9.22 µM), for the others: at the top dose activation, hits mostly activators. 320,000 tested, 2.4% active. AID 485313; further: % of control where 0% means no effect; nearly all actives have a fitted effect of over 60% in size
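Readout is luciferase luminescence, reflecting NPC1 promoter activation in stably transfected Huh7 cells after 24 h compound exposure at 37 °C in reduced-serum medium with 10% FBS.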
An asterisk follows results filed as active; ? = inconclusive; nt = not tested or not shown; [ ] = remark or other dose. An excerpt weighted towards active compounds, which were near 7.4% of everything screened. The call rests on the fitted dose curve; in most records, active means well fitted curve in the direction sought with a large enough effect; inconclusive means small, poorly fitted or top-dose-only effect, or another doubt; inactive means no such curve, though single readings can be large; an effect the other way counts as inactive or inconclusive. Potency means the concentration at half of the fitted maximal effect.

SMILES	KinaseGlo FLuc	SMN2 splice enh	FLuc modulator	Rab9 promoter act	ELG1 genotox	NPC1 prom act
CCc1cc2c(=O)c(-c3ccc4c(c3)OCCO4)coc2c(CN2CCCCC2C)c1O (stereo not drawn)	4%	nt	6.7µM*	21%	12%	7%
CCOc1ccc(-n2nnnc2-c2nc3ccccc3s2)cc1	-5%	-55%	2.1µM*	2.5µM*	18µM*	?
CSc1ccccc1C(=O)C1CCCN(C(=O)c2cncs2)C1 (stereo not drawn)	nt	nt	1%	4%	0%	-5%
CCC(C(=O)O)n1nnc(-c2ccc(-c3ccc(OC)cc3)cc2)n1 (stereo not drawn)	-1%	?	9.5µM*	22%	?	26%
O=C(Nc1ccc(Br)cc1F)c1cc2nc(-c3ccco3)cc(C(F)(F)Cl)n2n1	nt	-7%	3%	nt	nt	nt
Cc1nn(C)cc1C(=O)Nc1ccc2c(c1)OCCO2	nt	nt	12µM*	3.2µM*	?	4.5µM*
Cc1ccc(C2=Nc3ccccc3N(CC(=O)NCc3ccccc3Cl)C(=O)C2)cc1C	nt	nt	9.5µM*	nt	nt	nt
O=C(/C=C/c1ccc(N2CCC(c3ccccc3)=N2)cc1)c1ccccc1	-2%	-10%	15µM*	20%	-2%	20%
Cc1ccc2oc(-c3ccc(NC(=O)c4cccnc4)cc3)nc2c1	1%	2µM*	6µM*	2.2µM*	?	2.5µM*
CC(C)(C)NC(=O)c1nc2ccccc2s1	-2%	-12%	-26%	4%	5%	17%
CCCCn1c(CNC(=O)C23CC4CC(CC(C4)C2)C3)nnc1SC(C)CC (stereo not drawn)	0%	-27%	-2%	-22%	-4%	-2%
CC(=O)c1cccc(Nc2nc(-c3cccc([N+](=O)[O-])c3)cs2)c1	5%	11µM*	-4%	21%	1.5µM*	5%
COc1ccc(C(=O)CNc2cccc(F)c2)cc1	nt	nt	11µM*	11%[1.84 µM]	?	?
COc1cccc(CC(NC(C)=O)C(=O)NC2CCN(C(=O)c3ccncc3)CC2)c1OC (stereo not drawn)	nt	nt	-2%	5%	3%	0%
Cc1[nH]n(-c2nc(-c3cccc([N+](=O)[O-])c3)cs2)c(=O)c1C	-3%	13µM*	4.8µM*	?	16%	?
Cc1nc(C(=O)NNC(=O)c2cccc(Cl)c2)c(C(F)(F)F)o1	nt	nt	5%	0%	0%	-3%
Brc1ccc(/C=N/c2nc3ccccc3n2CCN2CCOCC2)cc1	2%	8%	24µM*	-1%	2%	-2%
O=C(N/N=C/c1ccc(O)c(O)c1)c1cc(-c2ccccc2)nc2ccccc12	nt	nt	15µM*	0%	3%	-8%
NS(=O)(=O)c1cc(C(=O)N=Nc2c(O)[nH]c3ccccc23)ccc1Cl	nt	nt	6µM*	18%	4%	21%
COc1ccc(NC(=O)C2CCCN(S(=O)(=O)c3ccc(F)cc3)C2)cc1 (stereo not drawn)	nt	-4%	5%	nt	nt	nt
COc1ccc(OC)c(N=C(C)C2=C(O)COC2=O)c1	0%	11µM*	4%	-8%	8%	-23%
Cc1ccc(CNC(=O)CN2Cc3ccccc3C2=O)cc1	nt	nt	-11%	nt	nt	nt
Cn1c(CN2CCOCC2)nnc1SCC(=O)Nc1ccc2c(c1)OCCO2	0%	8.9µM*	1%	-3%	7%	16%
COc1cc(C(O)c2nc3ccccc3s2)cc(OC)c1OC (stereo not drawn)	nt	nt	-1%	-23%	2%	-29%
CCS(=O)(=O)c1ccc(O)c(NC(=O)/C=C/c2ccc(Cl)cc2)c1	nt	nt	?	-2%	-4%	0%
SMILES	KinaseGlo FLuc	SMN2 splice enh	FLuc modulator	Rab9 promoter act	ELG1 genotox	NPC1 prom act
COC(=O)c1ccc2nc(NC(=O)C3CCCCC3)sc2c1	0%	nt	?	0.32µM*	?	0.89µM*
CC(C)CCN(C(=O)c1csnn1)C(C(=O)NC1CCCC1)c1ccc(F)cc1 (stereo not drawn)	nt	nt	19µM*	-3%	1%	7%
CCCN(C(=O)c1c(C)oc2ncnc(N3CCOCC3)c12)c1ccc(Cl)c(Cl)c1	nt	-1%	1%	nt	nt	nt
COc1ccc(/C=C/C(=O)Nc2cccnc2Cl)cc1	nt	nt	5.4µM*	2.5µM*	9.2µM*	2µM*
O=C1c2ccccc2C(=O)N1CCSc1nncs1	6%	-5%	-12%	-4%	5%	-2%
COc1ccc(OC)c(-c2csc(NC(=O)Cc3ccccc3)n2)c1	nt	nt	11µM*	3%	-20%	-1%
Cn1nc(C(F)(F)F)c(C(=O)Nc2cccc(Cl)c2)c1Cl	-2%	-15%	4%	-3%	0%	-1%
Cc1ccc(S(=O)(=O)N2CCCCC2)cc1NC(=O)c1ccncc1	nt	nt	-1%	0%	0%	0%
CCN1CCN(c2ccc(NC(=O)c3cccc(F)c3)cc2Cl)CC1	-3%	nt	17µM*	3.5µM*	?	?
CCOc1ccc(C2=NNC(c3cccs3)=Nc3ccc(OC)cc32)cc1	-7%	4%	21µM*	-1%	-3%	-4%
COc1ccc(-c2nnc(SC(C)C(=O)O)o2)cc1 (stereo not drawn)	nt	-1%	12µM*	nt	nt	nt
CN1CCN(c2ccc(-c3ccc4ccccc4n3)cc2)CC1	?	-65%	0.12µM*	-39%	-16%	-34%
Cc1ccc(Nc2nc(-c3sc(NC(=O)c4ccco4)nc3C)cs2)cc1	0%	-61%	17µM*	3%	-2%	7%
CCOc1ccc(N(C(=O)c2ccc(C)cc2)S(=O)(=O)c2ccc3c(c2)n(C)c(=O)n3C)cc1	nt	-5%	-6%	nt	nt	nt
O=C(N/N=C/c1ccc(OC(F)F)cc1)C1=COCCO1	-18%	11µM*	8.5µM*	2µM*	?	3.2µM*
COc1cccc(-c2cc(C(=O)NCc3ccco3)no2)c1	-2%	11µM*	11µM*	1.8µM*	10µM*	3.2µM*
O=C(Cn1c(=O)nc(-c2ccccc2)c2ccccc21)NCc1ccc(F)cc1	nt	nt	-3%	nt	nt	nt
COc1ccc(C(=O)CNc2ccc(C)cc2C)cc1	nt	nt	12µM*	36%	12%	23%
O=C(Nc1ccc(Br)cc1)N1CCc2ccccc2C1	nt	nt	11µM*	2.8µM*	?	2.8µM*
COc1ccc(NC(=O)CSc2nc3c(c(=O)n2C)SCC3)cc1OC	nt	nt	2%	7%	0%	-3%
Cc1ccc(NC(=O)C(=O)NCCCN2CCCC2=O)cc1	nt	nt	12µM*	1.4µM*	2.1µM*	2.2µM*
CC1=CC(=C2C(=O)c3ccccc3C2=O)C=C(C)O1	-9%	9%	?	?	20%	?
COc1ccc(CNc2nc3ccccc3s2)cc1OC	nt	nt	24µM*	?	?	?
COc1ccc(N(C(=O)c2ccccc2)S(=O)(=O)c2ccc3c(c2)n(C)c(=O)n3C)cc1	nt	14%	-1%	nt	nt	nt
COc1cc(OC)cc(-c2nc(-c3cccs3)no2)c1	-6%	26%	11µM*	?	-9%	?
CC[C@]1(c2ccccc2)NC(=O)N(C)C1=O	1%[17.1 µM]	-8%[20.6 µM]	nt	nt	nt	nt
NC(=O)[C@H]1CC2(CC(c3cccc(NC(=O)COc4ccc(Cl)cc4)c3)=NO2)CN1C(=O)c1ccc(Cl)cc1 (stereo partly drawn)	nt	nt	7.6µM*	-5%	-17%	0%
